Bioassay records as filed in PubChem BioAssay.
LMP1 NFkB inh = Epstein-Barr LMP1 NF-kappaB reporter inhibition; 350,000 tested, 0.69% active; LMP1-induced NF-kappaB luciferase reporter cells, luminescence; inhibition, % at 12.5 µM; in the data active means inhibition above about 41%
TWEAK-Fn14 inh = TWEAK-Fn14 signaling inhibition. TWEAK-stimulated Fn14 reporter cells, luciferase luminescence, 8 h. inhibition, % at 10 µM. 360,000 tested, 2% active. AID 1159606; in the data active means inhibition above about 50%
TROY NFkB inh = inhibitors of TROY-dependent NF-kB signaling. Q293 LMP1-TROYcd NF-kB luciferase reporter, 4 h. inhibition, % at 10 µM. 360,000 tested, 0.98% active. AID 1347056;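 active means compounds whose plate-normalised and pattern-corrected inhibition of the luciferase reporter signal at the single screening dose is 50% or more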
HIF-2a inh = inhibitors of HIF-2a; 786-0 RCC cells HIF-2a reporter, luciferase luminescence, overnight; 360,000 tested, 0.72% active; AID 624352; inhibition, % at 18.8 µM;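 active means inhibition of the luminescence signal of 40% or more relative to plate controls, in a single-dose primary screen at 18.75 µM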
Peg3 prom inh = Peg3 promoter activity inhibition; HeLa PEG-Prom luciferase reporter, luminescence, overnight; 360,000 tested, 1.7% active; inhibition, % at 20 µM;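 active means inhibition of at least 50% at 20 µM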
MITF TRPM1 inh = inhibitors of MITF-driven TRPM1 promoter in melanoma cells | SK-MEL-5 TRPM1 promoter luciferase, 24 h | inhibition, % at 12.5 µM | 330,000 tested, 0.83% active | AID 488899;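 active means mean inhibition across replicates of 60% or more, whatever share of single replicates reaches that level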
Each line names hits and unclear results; the compound was inactive in the other large screens; ! = a repeat was not active. Hits are enriched below; roughly 4% of the tested compounds scored in any of these assays.

CCC1(c2ccccc2)NC(=O)N(CC(=O)NC2CCCCCC2)C1=O (stereo not given)	none
CCOc1ccc(C(=O)NCCn2cc(SCC(=O)Nc3cc(C)on3)c3ccccc32)cc1	TROY NFkB inh 56.2
O=C(COC(=O)c1ccc([N+](=O)[O-])s1)c1ccc[nH]1	none
O=C(CCn1c(=O)oc2ccccc21)Nc1nc2ccccc2s1	none
CCOC(=O)Cc1cc(OC)c(OC)cc1Cc1cc(OC)c(OC)cc1CC(=O)OCC	TWEAK-Fn14 inh 80
CN(C)c1ccc(C(=O)Nc2nc3c(s2)CCCC3)cc1	TWEAK-Fn14 inh 72
O=C(O)c1cccc(N2C(=O)C=CC2=O)c1	none (no result: MITF TRPM1 inh)
Cc1cccc(N/C=C/C(=O)c2ccc(Cl)cc2)c1	none
Nc1ccn([C@@H]2O[C@H](C(=O)N3CCSC3)[C@@H](O)[C@H]2O)c(=O)n1	none (no result: LMP1 NFkB inh, MITF TRPM1 inh)
Cn1c(SCc2ccccn2)nnc1-c1ccccc1	none
Cc1ccc2nc(-c3ccc(NC(=S)NC(=O)CC(C)C)cc3)sc2c1	none
CCN1C(=O)N[C@@H](CCc2ccccc2)[C@H](C(C)=O)[C@H]1C	LMP1 NFkB inh 58
CN(Cc1ccccc1F)C(=O)c1cccc(NC(=O)CC2SC(N3CCCCC3)=NC2=O)c1 (stereo not given)	none
COc1ccccc1CN1CC(C(=O)NCCCc2ccc(F)cc2)CCC1=O (stereo not given)	none
Cc1ccc(-n2cc(CN3CCNC(=O)CC3)c(-c3cccc(C)c3)n2)cc1	none
O=C(CN1C(=O)NC2(CCOc3ccccc32)C1=O)NCCc1ccc(F)cc1 (stereo not given)	none
CC(C)Nc1ncnc2ccc(Br)cc12	TWEAK-Fn14 inh 78
Cc1ccc(CCNC(=O)c2nnc(CS(=O)(=O)c3ccccc3)o2)cc1	Peg3 prom inh 62
COc1ccc(S(=O)(=O)NNC(=O)C2Cc3c(ccc4ccccc34)O2)cc1 (stereo not given)	LMP1 NFkB inh 44.5
CCc1nonc1NC(=O)c1oc2ccc(F)cc2c1C	LMP1 NFkB inh 41.9
O=C(c1cccc(NS(=O)(=O)c2ccc(F)c(F)c2)c1)N1CCN(C(c2ccccc2)c2ccccc2)CC1	TWEAK-Fn14 inh 56.5
CCN1CCN(Cc2ccc(NC(=O)c3ccc(C)c(NC(=O)c4cncc(-c5cccs5)c4)c3)cc2C(F)(F)F)CC1	LMP1 NFkB inh 71.0, HIF-2a inh 48.4, Peg3 prom inh 99.4, MITF TRPM1 inh 96.7
O=[N+]([O-])c1ccc(/C=N\NS(=O)(=O)c2ccc(F)cc2)o1	TWEAK-Fn14 inh 84.4
CN(C(=O)COC(=O)C1COc2ccccc2O1)C1(C#N)CCCCC1 (stereo not given)	none
CC(N)c1csc(NC(=O)c2cc(C(C)(C)C)nn2Cc2ccccc2)n1 (stereo not given)	none (no result: LMP1 NFkB inh, MITF TRPM1 inh)
COc1ccccc1CNC(=O)Nc1nc(C(N)CCc2ccccc2)cs1 (stereo not given)	Peg3 prom inh 96.7 (no result: LMP1 NFkB inh, MITF TRPM1 inh)
Cc1ccsc1C(=O)N1CCC1(C)C(=O)NS(=O)(=O)c1cccc(F)c1 (stereo not given)	none (no result: LMP1 NFkB inh, MITF TRPM1 inh)
Fc1ccc(NC2=NCCCCC2)cc1	none
COc1ccc(/C=C/c2noc(-c3ccccc3O)n2)cc1	TWEAK-Fn14 inh 56
OCCN(CCO)c1ccc(C(c2ccccc2Cl)c2ccc(N(CCO)CCO)cc2Cl)c(Cl)c1	Peg3 prom inh 59
C[C@@H]1CN([C@H](C)CO)C(=O)c2c(c3ccccc3n2C)-c2ccccc2CO[C@H]1CN(C)Cc1ccc(C(F)(F)F)cc1	Peg3 prom inh 59 (no result: MITF TRPM1 inh)
Nc1nn(-c2cccc(F)n2)cc1-c1ccc(Cl)cc1	none
O=C(O)c1ccc(Cn2cnc3c(=O)[nH]cnc32)cc1	none
CCc1ccc(CN2CCC(n3nccc3NC(=O)C3CCCC3)CC2)cc1	none
COC1C(CO)OC(n2c3c(Cl)cccc3c3c4c(c5c6cccc(Cl)c6[nH]c5c32)C(=O)NC4=O)C(O)C1O (stereo not given)	LMP1 NFkB inh 60, MITF TRPM1 inh 86
CCCCCc1ccc(-c2ccc(/C=C/C(=O)O)cc2)nc1	LMP1 NFkB inh 43.2, TWEAK-Fn14 inh 59.6, HIF-2a inh 74.5
N/C(=N\OC(=O)Cc1ccc(-c2ccccc2)cc1)c1ccccn1	TWEAK-Fn14 inh 70, TROY NFkB inh 70
Cc1nc2ccccn2c1C(=O)N/N=C/c1ccc([N+](=O)[O-])o1	MITF TRPM1 inh 68.7
COc1cc([N+](=O)[O-])cc(/C=C2/SC(=S)N(Cc3ccccc3)C2=O)c1O	TWEAK-Fn14 inh 70.0, Peg3 prom inh 51.0
Cc1onc(-c2ccccc2)c1C(=O)OCC(=O)Nc1ccc(OC(F)(F)F)cc1	TROY NFkB inh 52.2
CCN1CCN(Cc2ccc(NC(=O)c3ccc(C)c(NC(=O)N4CCNC4=O)c3)cc2C(F)(F)F)CC1	LMP1 NFkB inh 47.2!
Cc1ccc(C)c(NC(=O)CC2Oc3ccccc3NC2=O)c1 (stereo not given)	none
Cc1c(/C=N/NC(=O)c2cccs2)c2ccccc2n1Cc1ccccc1Cl	none
O=C(Nc1cccc(S(=O)(=O)N2CCCCC2)c1)Nc1ccc(Cl)cc1Cl	TWEAK-Fn14 inh 83, TROY NFkB inh 59, Peg3 prom inh 52
Cc1cc(NC(=O)C2COc3ccccc3O2)no1 (stereo not given)	none (no result: MITF TRPM1 inh)
C[C@H](O)[C@@H]1CN2CCc3c([nH]c4ccccc34)[C@@H]2C[C@@H]1N(C)C(=O)Nc1cccc2ccccc12	none (no result: LMP1 NFkB inh, MITF TRPM1 inh)
O=C(CCC(=O)Nc1ccc(Cl)cc1Cl)N/N=C/c1ccc([N+](=O)[O-])o1	Peg3 prom inh 56.9 (no result: LMP1 NFkB inh, MITF TRPM1 inh)
CCOC(=O)C(C)(C)N(Cc1cccc(C)c1)S(=O)(=O)c1cccc([N+](=O)[O-])c1	none
CN1C2CCC1CC(NS(=O)(=O)c1ccc(C#N)cc1)C2 (stereo not given)	none
Cc1ccsc1CNc1ncnc2ccc(-c3c(C)noc3C)cc12	TWEAK-Fn14 inh 81.0
CCOc1ccc(NC(=O)Cn2cc(C(=O)CC)c3ccccc32)cc1	LMP1 NFkB inh 70.9
COc1ccc(C(C(=O)NCc2ccccc2)n2c(-c3ccccn3)nc3ccccc32)cc1 (stereo not given)	none (no result: LMP1 NFkB inh, TWEAK-Fn14 inh, TROY NFkB inh, Peg3 prom inh, MITF TRPM1 inh)
O=C(/C=C/c1ccc([N+](=O)[O-])cc1)NCc1ccccn1	none
CN(C)c1ccc(C2Nc3ccccc3C(=O)N2CCCN2CCOCC2)cc1 (stereo not given)	TWEAK-Fn14 inh 56
COc1ccc2nc(C)cc(N/N=C/c3ccccc3)c2c1	Peg3 prom inh 106.9, MITF TRPM1 inh 98.9
COC(=O)Nc1nc2c(s1)CCCC2	none
O=C(CCc1nnc(Cc2c[nH]c3ccccc23)o1)NCC1CC12CCCCC2 (stereo not given)	none
CC(C)OC(=O)N(C)C[C@@H]1OCc2cnnn2CCCC(=O)N([C@H](C)CO)C[C@H]1C	none (no result: MITF TRPM1 inh)
Cc1cccc(-c2cc3nc(-c4ccccc4)cc(=O)n3[nH]2)c1	none
O=C1NC(c2ccc(Cl)cc2)Nc2ccccc21 (stereo not given)	none
COc1ccc(C(=O)NOCc2ccccc2)cc1	LMP1 NFkB inh 48, TWEAK-Fn14 inh 86
Cc1cc(N/N=C/c2ccc(N(C)C)cc2)c2ccccc2n1	none
Cc1c(C(=O)NCc2ccc(Cl)c(Cl)c2)sc(=O)n1Cc1ccc(S(C)(=O)=O)cc1	TWEAK-Fn14 inh 52.9 (no result: LMP1 NFkB inh, MITF TRPM1 inh)
NC(=O)c1sc2nc3c(c(-c4cccnc4)c2c1N)CCC3	none
